# Bioassay records: PubChem BioAssay, National Center for Advancing Translational Sciences (NCATS)
# IMPase inh = qHTS Assay for Identifying the Cell-Membrane Permeable IMPase Inhibitors; Inositol monophosphatase 1 (Rattus norvegicus), P97697; CHO-M1 cells, IP1 accumulation, HTRF TR-FRET ratio; inhibition (IP1 accumulation), % at 46.1 µM; 120,000 tested, under 10 active; AID 901, 2007; active = well fitted curve in the direction sought with a large enough effect in the signal ratio, not every such curve was filed as active; inconclusive = small, poorly fitted or top-dose-only effect, or a change in a side signal; inactive = no such curve, though single readings can be large or run the other way; the % refers to the signal ratio;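 note: cells stimulated with carbachol in lithium chloride buffer; higher means more IMPase inhibition seen as more IP1 and lower FRET ratio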
# Target sequence (P97697 whole entry, looked up): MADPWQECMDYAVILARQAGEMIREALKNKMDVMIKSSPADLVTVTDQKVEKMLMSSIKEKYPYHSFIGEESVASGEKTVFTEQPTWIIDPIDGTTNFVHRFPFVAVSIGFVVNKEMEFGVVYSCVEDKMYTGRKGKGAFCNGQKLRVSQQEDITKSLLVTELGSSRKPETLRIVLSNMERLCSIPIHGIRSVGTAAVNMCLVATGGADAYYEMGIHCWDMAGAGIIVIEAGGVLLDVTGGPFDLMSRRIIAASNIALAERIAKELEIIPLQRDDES
#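 CHO-M1 cells (CHO stably expressing M1 receptor), compound up to 46 uM final, stimulated with carbachol (50 uM as added) in buffer with 50mM LiCl, pH 7.4, 30 min at 37C. Cytosolic IP1 read by TR-FRET; AC50 from Hill fits.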
# HPGD inh = qHTS Assay for Inhibitors of HPGD (15-Hydroxyprostaglandin Dehydrogenase); purified HPGD, NADH fluorescence kinetic, PGE2 substrate; Potency, µM, actives largely listed as inhibitors; 150,000 tested, 4.3% active
# Target sequence (P15428 whole entry, looked up): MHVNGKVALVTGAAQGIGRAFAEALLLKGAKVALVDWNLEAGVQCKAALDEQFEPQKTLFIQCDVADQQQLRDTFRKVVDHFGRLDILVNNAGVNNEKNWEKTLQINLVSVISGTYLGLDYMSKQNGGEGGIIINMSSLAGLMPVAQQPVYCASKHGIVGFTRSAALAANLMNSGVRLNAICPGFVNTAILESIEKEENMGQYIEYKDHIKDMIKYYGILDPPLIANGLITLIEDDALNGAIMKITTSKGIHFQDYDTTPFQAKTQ
#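 20 nM HPGD preincubated 15 min at room temperature with compound in 50 mM Tris-HCl pH 8, 0.01% Tween 20. Started with 1 mM NAD+ and 30 uM prostaglandin E2; NADH fluorescence (360/450 nm) read 5 times over 30-s intervals, last minus first.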
# ALDH1A1 block = qHTS Assay for Inhibitors of Aldehyde Dehydrogenase 1 (ALDH1A1); Aldehyde dehydrogenase 1A1 (Homo sapiens), P00352; Purified ALDH1A1, NADH fluorescence, propionaldehyde substrate; Potency, µM (series often up to 75.3 µM), hits mostly inhibitors; 220,000 tested, 7.3% active; AID 1030, 2008
# Hits are given with their value; . = inactive; ? = inconclusive; / = no result given; [ ] = remark or other dose. Sampled rows, rich in hits. Any-hit rate of the full collection: about 9%. Unless noted, calls come from the whole dose curve; as a rule, active = well fitted inhibition curve with a large enough effect (not every such curve was filed as active); inconclusive = small, poorly fitted or top-dose-only effect, or another doubt; inactive = no such curve, though single readings can be large or run the other way.
SMILES,IMPase inh,HPGD inh,ALDH1A1 block
O=C(c1noc2c1CCc1ccccc1-2)N1CCOCC1,.,.,.
CCN(CC)S(=O)(=O)c1cccc(-c2nnc(SC(C)C(N)=O)n2CCc2ccccc2)c1 (stereo not given),.,.,.
O=C(Nc1ccc2[nH]c(=S)sc2c1)Nc1ccccc1F,/,/,1µM
Cc1cccc2cc(CNCc3ccccc3)c(Cl)nc12,/,/,.
CC(C)OC(=O)C(=O)NNc1ccccc1,.,.,.
Cc1noc(NS(=O)(=O)c2ccc(NC(=O)CSc3nc4c(cc3C#N)CCC4)cc2)c1C,.,32µM,?
CC(=O)Nc1ccccc1-c1nnc(SCc2ccccc2Cl)[nH]c1=O,.,15.8µM,.
Cc1cc(/C=N/N2CCN(C)CC2)c(C)n1-c1ccccc1F,/,/,11µM
COC(=O)c1[nH]c2cc(OC)c(OC)cc2c1NC(=O)c1cccc(OC)c1,.,.,.
N#C/C(=C/c1ccc([N+](=O)[O-])cc1)C(=O)Nc1ccccc1O,/,.,7.94µM
CCOC(=O)C1CCN(Cc2nc3ccc([N+](=O)[O-])cc3c(=O)n2-c2ccc(OC)cc2OC)CC1,/,/,20µM
CCOC(=O)CCc1c(C)nc(SCCCn2c(=O)[nH]c3ccccc32)c(C#N)c1C,.,16µM,32µM
Cc1ccc(S(=O)(=O)Nc2ccc(NC(=O)CN3CCCCC3)cc2)cc1,.,.,.
CC(C)(C)c1ccc(-c2nc3cc(NC(=O)c4cccc(Br)c4)ccc3o2)cc1,.,/,/
CCc1cccc(N(CC(=O)NCc2ccc(F)cc2)C(=O)c2csnn2)c1,/,/,.
CCC(C)NC(=O)CO/N=C/c1ccc(C(=O)OC)cc1 (stereo not given),.,.,.
S=C(NCC1CCCO1)Nc1ccc(Cl)cc1 (stereo not given),/,.,.
N#Cc1nc(COc2ccccc2F)oc1NCCc1ccccc1,.,12.6µM,.
CCOC(=O)N1CCC(N2CCN(CCC(C)C)C(CCO)C2)CC1 (stereo not given),/,/,.
COc1cc(C=O)ccc1O,.,.,25µM
Cc1csc(NC(=O)CCNC(=O)c2ccccc2Cl)n1,/,/,.
COc1ccc(OCC2Cc3c(-c4ccccc4)nc4c(c3CO2)CN(CCOc2ccccc2)CC4)cc1 (stereo not given),/,/,.[13.5 µM]
CCOC(=O)C1=C(CNC(C)(C)CC(C)(C)C)NC(=O)NC1c1cccc([N+](=O)[O-])c1 (stereo not given),/,/,.
CN(C)/C=N/C(=S)Nc1ccc(Br)cc1F,.,.,22µM
COc1cccc(-c2cc(=O)c3cc(NC(=O)c4ccc(N(C)C)cc4)ccc3[nH]2)c1,/,?,.
SMILES,IMPase inh,HPGD inh,ALDH1A1 block
O=C(CCn1nnc(-c2cccs2)n1)NC1CCCCC1,.,.,.
CC(C)NC(=S)N/N=C1\CCCCC1C1CCCCC1 (stereo not given),.,?,6.3µM
COc1ccc(-n2cnnc2SCc2ncc(-c3ccccc3)o2)cc1,.,.,.
O=C(OCc1cc(=O)n2cc(Br)ccc2n1)c1ccc(Cl)c(S(=O)(=O)NCc2ccccc2)c1,/,.,?
O=C(O)c1ccc(NC(=S)Nc2ccccc2)cc1,/,.,?
Cc1nn(Cc2ccc(Cl)cc2)c(C)c1N,.[0.0738 µM],.,.
N[C@H](C(=O)O)[C@H](N)C(=O)O,/,.,.[13.5 µM]
CC(=O)Nc1c(C)ccc(S(N)(=O)=O)c1C,/,/,.
COc1ccc(C(=O)OC(C)C(=O)Nc2cc(C(F)(F)F)ccc2Cl)c(OC)c1OC (stereo not given),.,25µM,.
Cc1ccccc1NC(=O)c1cc(N)ccc1N1CCCCC1,.,.,10µM
Cc1ccc2c(ccc(=S)n2C)c1,/,/,.
NN1C(=O)/C(=C\c2ccco2)SC1=S,/,/,1.26µM
Cc1[nH]cnc1CSCc1ccc(F)cc1,/,.,.
CCOC(=O)c1[nH]c2ccccc2c1NC(=S)Nc1cccc(C)c1,/,.,?
Cc1ccccc1C(=O)NNC(=O)c1ccc(F)cc1,.,.,.
CC(=O)Nc1sc(N/N=C\c2ccccc2)nc1-c1cccs1,/,.,?
Cc1cc(-c2nn(-c3ccccc3)cc2/C=C2\SC(N)=NC2=O)ccc1OC(C)C,.,?,?
Cc1cc(C)c(C#N)c(Sc2ccccc2N)n1,/,/,25µM
O=C(c1cc(-c2ccc(Cl)c(Cl)c2)on1)N1CCCCC1,.,2.8µM,8.9µM
CCCc1cc2c(=O)c(-c3ccc4c(c3)OCCO4)c(C)oc2cc1OS(C)(=O)=O,.,.,0.35µM
COc1ccc(-c2[nH]ncc2-c2nc(C)cs2)c(O)c1,/,/,.
O=C(O)c1cccc(-n2cccc2/C=C2/NC(=O)N(Cc3ccccc3F)C2=O)c1,/,/,14µM
COc1cc(OC)cc(-n2nnnc2SCC(=O)NCc2cccs2)c1,/,/,.
Cc1cccc(C(=O)Nc2cc3c(cc2N2CCCCC2)n(C)c(=O)n3C)c1,.,/,/
COc1ccc(N2CCCn3c2nc2c3c(=O)n(Cc3ccccc3F)c(=O)n2C)cc1,.,.,8.91µM
SMILES,IMPase inh,HPGD inh,ALDH1A1 block
N#Cc1c(NC(=O)C2CC(c3ccccc3Cl)=NO2)sc2c1CCC2 (stereo not given),.,?,?
Cc1sc(NC(=O)c2ccccc2F)c(CN2CCCCC2)c1C,/,.,.
CC(=O)NC(=S)Nc1sc2c(c1C#N)CCCCC2,.,/,1.41µM
CO[C@@H]1C=CO[C@]2(C)Oc3c(C)c(O)c4c(O)c(c(C=NN5CCN(C)CC5)c(O)c4c3C2=O)NC(=O)C(C)=CC=C[C@H](C)[C@H](O)[C@H](C)[C@H](O)[C@H](C)[C@H](OC(C)=O)[C@H]1C,.,.,.
COCCNC(=O)COC(=O)/C=C/c1c(C)nn(Cc2ccc(Cl)cc2Cl)c1Cl,?,/,.
CC1CCC2[C@](C)(CO)C(O)CC[C@]2(C)C12CCC(CO)(CCO)O2 (stereo not given in full),.,.,.
CCOC(=O)C(=O)N1CCN(CC)CC1,/,.,.
Nc1ccc2nc(SCc3cccc(F)c3)sc2c1,/,/,.
O=C(NCCN1CCOCC1)C(=O)NCC1OCCN1C(=O)c1ccc(Cl)cc1 (stereo not given),/,.,.
CCOC(=O)c1ccc(NC(=S)Nc2ccccn2)cc1,.,.,.
CC(C)(C)c1ccc(C(=O)Nc2cc(-c3nc4ccccc4o3)ccc2Cl)cc1,.,/,/
COc1ccc(C(=O)O)cc1Nc1cc(C)nc2ncnn12,.,25.1µM,.
Cc1cc(SCC(=O)c2ccccc2)nc2ccccc12,/,.,.[13.5 µM]
NC(=S)NNc1cc(Cl)cc(Cl)c1,.,.,2µM
Cc1onc(-c2ccccc2Cl)c1C(=O)OCc1cnc(Cl)s1,/,/,.
COc1ccc(CSc2nnc(Cc3sc(-c4ccccc4)nc3-c3ccccc3)o2)cc1,.,.,.
